Here are results for 85 compounds from article PMC4336329 (PLoS ONE, 2015).

Molecules are shown by their SMILES. Out of some 310,000 compounds screened, about 14,000 (4.5%) showed an effect of 50% or more. Effects have a minus sign here. The sample as a whole holds a higher share of strong results than the screen did.
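Also: peak tail current of the secondary pulse compared with the same well before compound.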

Chain of human ether-à-go-go-related gene (hERG) potassium channel (Q12809 whole entry, looked up): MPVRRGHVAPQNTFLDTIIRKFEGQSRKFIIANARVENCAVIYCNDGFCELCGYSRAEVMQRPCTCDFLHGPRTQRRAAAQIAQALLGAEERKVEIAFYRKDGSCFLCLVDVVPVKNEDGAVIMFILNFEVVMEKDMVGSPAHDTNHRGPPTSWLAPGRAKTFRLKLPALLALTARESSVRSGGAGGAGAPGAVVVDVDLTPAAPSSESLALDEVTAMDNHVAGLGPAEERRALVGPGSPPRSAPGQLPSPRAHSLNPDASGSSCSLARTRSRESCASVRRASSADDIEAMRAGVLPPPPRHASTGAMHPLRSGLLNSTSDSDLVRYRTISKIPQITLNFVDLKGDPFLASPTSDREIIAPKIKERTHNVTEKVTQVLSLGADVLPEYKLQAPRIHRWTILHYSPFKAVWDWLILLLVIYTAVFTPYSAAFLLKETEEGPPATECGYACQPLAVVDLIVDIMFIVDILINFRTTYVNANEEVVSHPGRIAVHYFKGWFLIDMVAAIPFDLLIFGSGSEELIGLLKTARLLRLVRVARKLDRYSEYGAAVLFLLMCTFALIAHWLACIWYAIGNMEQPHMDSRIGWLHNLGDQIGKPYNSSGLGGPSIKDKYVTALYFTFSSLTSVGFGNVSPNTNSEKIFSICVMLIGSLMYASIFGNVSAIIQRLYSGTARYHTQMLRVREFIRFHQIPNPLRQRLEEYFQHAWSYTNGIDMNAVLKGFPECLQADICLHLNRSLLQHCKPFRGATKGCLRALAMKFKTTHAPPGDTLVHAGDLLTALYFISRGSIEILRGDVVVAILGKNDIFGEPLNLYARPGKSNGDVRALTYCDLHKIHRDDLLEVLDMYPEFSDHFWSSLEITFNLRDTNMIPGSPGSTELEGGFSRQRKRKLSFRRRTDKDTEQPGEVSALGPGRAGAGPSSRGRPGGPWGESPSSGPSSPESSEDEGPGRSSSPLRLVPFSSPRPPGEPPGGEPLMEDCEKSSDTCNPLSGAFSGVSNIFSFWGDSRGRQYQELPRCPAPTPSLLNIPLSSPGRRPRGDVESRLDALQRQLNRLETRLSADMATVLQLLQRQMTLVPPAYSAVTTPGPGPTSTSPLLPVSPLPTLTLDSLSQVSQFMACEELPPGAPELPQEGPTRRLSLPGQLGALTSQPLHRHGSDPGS

This experiment has as its target human ether-à-go-go-related gene (hERG) potassium channel (human, UniProt Q12809). The experiment in a line: primary screen, population patch clamp on CHO cells stably expressing hERG; higher = less effect of the substance.
On to `Cc1occc1C(=O)N1CCN(c2ccc(Cl)cc2)CC1`, for which the “hERG current change (%, negative = inhibition) at 10uM” value is listed as -4.41%.
Under `Cl.O=C(COc1ccc(Cl)cc1)NC1CN2CCC1CC2` (stereo not shown) stands -35.1%; under `Cc1ccc(-c2csc3ncnc(N4CCN(C(=O)c5ccccc5)CC4)c23)cc1`, -30.5%.
To `Cc1cc(N2CCN(S(=O)(=O)c3ccc(Br)cc3)CC2)n2ncnc2n1` belongs -76.9%.
To `C=CCOC(=O)C1=C[C@@H](c2ccc(Br)cc2)C[C@@H](OCc2ccc(CO)cc2)O1` belongs -14.7%.
As for `NS(=O)(=O)c1ccc(CCNC(=O)Nc2ccc(Cl)cc2)cc1`, the “hERG current change (%, negative = inhibition) at 10uM” value is recorded as -9.65%.
`O=C1CC(N2CCN(c3ccccc3)CC2)C(=O)N1c1cccc(Br)c1` (stereo not shown): the “hERG current change (%, negative = inhibition) at 10uM” value was -1.92%.
As to `CCOC(=O)C1CCCN(Cc2cc(=O)oc3cc(C)ccc23)C1` (stereo not shown), the “hERG current change (%, negative = inhibition) at 10uM” value was -13.6%.
In the case of `COc1cc(OC)cc(C(=O)NCCCNC(=O)c2cccnc2)c1`, the “hERG current change (%, negative = inhibition) at 10uM” value is recorded as 7.43%.
To `Cn1cc(CN2CCC(n3nccc3NC(=O)C3CCCC3)CC2)cn1` belongs 12.6%.
With `N=c1c2c(-c3ccccc3)c(-c3ccccc3)n(Cc3ccco3)c2ncn1CCO`, the “hERG current change (%, negative = inhibition) at 10uM” value is reported as -71%.
Turning to `Cc1cccc(C)c1NC(=O)CSc1nnc(C)c(=O)[nH]1`, the “hERG current change (%, negative = inhibition) at 10uM” value is on record as 15.1%.
To `CCc1cccc(CC)c1NC(=O)CN1CCN(c2ccccc2)CC1.Cl` belongs -15.7%; to `C=CCOC(=O)C1=C(C)NC(=O)NC1c1ccc2c(c1)OCO2` (stereo not shown), -11.9%; to `CCCNNC(=O)C(O)(c1cccc(C)c1)c1cccc(C)c1`, -2.43%.
Under `COCCn1c(SCCOc2ccccc2)nc2ccccc2c1=O` stands -6.1%.
To `CCOC(=O)c1cc(NC(=O)CNCC(c2ccccc2)N(C)C)cc(C(=O)OCC)c1.O=C(O)C(=O)O` (stereo not shown) belongs -57.7%; to `CC(C)CCC1(CCNC(=O)c2cccs2)CCOC(C)(C)C1` (stereo not shown), -8.99%.
For the compound `CCOc1ccc(-c2nc(C)c(C(C)=O)n2O)cc1`, the “hERG current change (%, negative = inhibition) at 10uM” value is -0.685%.
Consider `N#Cc1c(C(F)(F)F)cc(-c2ccccc2)n(N)c1=O`, for which the “hERG current change (%, negative = inhibition) at 10uM” value turned out to be 13.9%.
Under `COCc1ccc(C(=O)NC2CC(C)(C)Cc3c2cnn3-c2ccc(OC)cc2)o1` (stereo not shown) stands -29.3%; under `O=C(CC(C(=O)O)C1CCCO1)Nc1cccc(C(F)(F)F)c1` (stereo not shown), 5.84%.
For the compound `CC12CCC3c4ccc(O)cc4CCC3C1CC(O)C2O` (stereo not shown), the “hERG current change (%, negative = inhibition) at 10uM” value is recorded as 19.5%.
To `CCCCN(C)C(=O)C1CCN(Cc2cccnc2)CC1` belongs 9.71%; to `Cc1ccc(NC(=O)C2CCN(C(=O)[C@@H]3Cc4ccccc4CN3)CC2)c(C)c1`, -41.4%.
To `COc1ccc(CN2CCN(C(=O)COc3ccc4ccccc4c3)CC2)c(OC)c1` belongs -52.6%; to `CCOc1cccc(CN2CCN(CCCc3ccccc3)C(CCO)C2)c1O` (stereo not shown), -76.3%.
To `CCCCc1nc2ccccc2c(C(=O)O)c1C` belongs 7.29%; to `CCN(C(=O)CCS(=O)(=O)c1cc2c(cc1Cl)NC(=O)CO2)c1ccccc1`, -21.8%.
With `O=S(=O)(c1cccs1)N1CCN(c2ccnc3cc(Cl)ccc23)CC1`, the “hERG current change (%, negative = inhibition) at 10uM” value was -68.4%.
Under `CC(C)c1ccc(/C=C2\SC(N3CCCC3)=NC2=O)cc1` stands -37.1%; under `CCCc1ccc(OCC(O)CN2CCN(c3ccccc3)CC2)cc1.Cl` (stereo not shown), -46.5%.
Under `COC(=O)c1ccc(CN2CCC(n3nccc3NC(=O)C3CC3)CC2)cc1` stands -55.6%.
As for `Cc1nc(N/N=C/c2ccc(Br)cc2)cc(N2CCOCC2)n1`, the “hERG current change (%, negative = inhibition) at 10uM” value is -0.525%.
To `Oc1cccc(C2c3[nH]c4ccccc4c3CCN2Cc2cnn(-c3ccccc3)c2)c1` (stereo not shown) belongs -35.3%; to `CCN1CCCC1Cn1cnc2c([nH]c3cc(OC)ccc32)c1=O` (stereo not shown), -63.8%.
Under `CCCS(=O)(=O)N1CCCC(C(=O)NCCN2CCOCC2)C1` (stereo not shown) stands 13.7%.
To `Cc1cc(C(=O)NC2CC(C)(C)Cc3c2cnn3-c2ccc(F)cc2)nn1C` (stereo not shown) belongs -14.8%.
As for `COc1ccc(Oc2ncnc3sccc23)cc1`, the “hERG current change (%, negative = inhibition) at 10uM” value stood at 1.8%.
Under `Cc1ccccc1NC(=O)CSc1nc(N)c(C#N)cc1C#N` stands 0.675%; under `O=C(NCCCN1CCOCC1)c1cccc(S(=O)(=O)N2CCN(c3ccccc3)CC2)c1`, -71.8%; under `Br.CCCCCCCCCCn1c2c(c(=N)c3c1CCC3)CCC2`, -78.9%.
Under `CN1CCN(C(=O)/C=C/c2ccc(Cl)c(Cl)c2)CC1` stands -23%; under `CC(C(=O)Nc1ccccc1Br)c1ccc([N+](=O)[O-])cc1` (stereo not shown), -35.5%.
With `CC(C)=CCCC(C)CN1CCC(n2nccc2NC(=O)c2ccccc2)CC1` (stereo not shown), the “hERG current change (%, negative = inhibition) at 10uM” value is -69.6%.
In the case of `CCOC(=O)c1[nH]cnc1C(=O)Nc1cccc(OC)c1`, the “hERG current change (%, negative = inhibition) at 10uM” value is given as 2.14%.
Under `COc1cccc(C(=O)NNC(=O)C2CCCO2)c1` (stereo not shown) stands 15.3%.
Under `CCOC(=O)N1CCN(C(=O)CS(=O)(=O)Cc2nc(-c3ccccc3F)oc2C)CC1` stands -13.6%; under `Clc1ccc(Cn2ncc3c(N4CCOCC4)ncnc32)cc1`, -16.2%; under `CCN(CC)CC(=O)Nc1c2c(nc3ccccc13)N(C)CC2.O=C(O)C(=O)O`, 16.5%.
Under `COc1ccc(C(=O)Nc2cccc(-c3nnc(-c4ccco4)o3)c2)cc1` stands -37.4%; under `O=C(Nc1nccs1)c1ccc(COc2ccc(F)cc2)o1`, 8.63%; under `CC(OC(=O)c1cc(S(=O)(=O)N2CCOCC2)ccc1Br)C(=O)N1CCOCC1` (stereo not shown), -12%.
Take `Cc1cccc(CNc2ncnc3ccc(-c4ccoc4)cc23)c1`: the “hERG current change (%, negative = inhibition) at 10uM” value worked out at -12.4%.
Under `COc1ccc(/C=C(/NC(=O)c2ccccc2)C(=O)NCc2ccco2)cc1` stands 27%; under `Fc1ccc(-[n+]2nc(Nc3ccccc3)sc2-c2c3ccccc3cc3ccccc23)cc1.[Cl-]`, 18.2%; under `OC(CNCCc1ccccc1)c1ccccc1` (stereo not shown), -0.0558%.
To `Cc1cccc(C)c1NC(=O)C1CCCN1S(=O)(=O)c1ccccc1` (stereo not shown) belongs 4.4%.
To `CCn1cc(CNCc2cn[nH]c2-c2cc3ccccc3o2)cn1` belongs -14.1%; to `O=C(c1cc(-c2ccccc2Cl)nc2ccccc12)N1CCN(c2ccccc2O)CC1`, -22.6%.
`Cc1ccc(C(=O)NCC(=O)O)o1`: the “hERG current change (%, negative = inhibition) at 10uM” value is -5.14%.
To `CCOC(=O)Cn1c(CN2CCOCC2)nc2c1c(=O)[nH]c(=O)n2C` belongs 7.2%; to `Cc1cc(-c2ccc(C)c(S(=O)(=O)NCc3cccc(Br)c3)c2)on1`, -22.2%.
To `C=CCOc1ccccc1CN1CCN(CCc2ccccc2)C(CCO)C1` (stereo not shown) belongs -59.4%; to `COc1ccccc1NS(=O)(=O)c1ccc(C)c(C(=O)NCC2(N(C)C)CCCCC2)c1`, -42.9%; to `COc1ccc(C[C@@H]2CN3C(=NC[C@@H]3C)N2C[C@H](C)NC(=O)c2ccc(C)c(Br)c2)cc1`, -74.8%.
With `O=C(Nc1nc2ccccc2s1)C1CCN(S(=O)(=O)c2cc([N+](=O)[O-])ccc2Cl)CC1`, the “hERG current change (%, negative = inhibition) at 10uM” value is reported as 10.4%.
Under `COc1ccc(Nc2nnc(-c3ccc(C(N)=O)cc3)c3ccccc23)cc1` stands -33.9%; under `O=C(Nc1ccc(Br)cc1)C1C2C=CC3(O2)C1C(=O)N(CCN1CCOCC1)C3C(=O)NC1CCCCC1` (stereo not shown), -3.6%; under `Cc1ccc(-n2ncc3c2ncn2c(C)nnc32)cc1C`, -10.5%.
In the case of `O=C(c1nc2ccccn2c1CNCC1OCCc2ccccc21)N1CCOCC1` (stereo not shown), the “hERG current change (%, negative = inhibition) at 10uM” value is -0.852%.
Under `Oc1ccc(-c2nnc(SCc3ccccc3)o2)cc1` stands -8.15%; under `CCOC(=O)c1ccc(S(=O)(=O)NCCN(CC)CC)cc1.Cl`, 11.4%; under `CCCN1CCC(CCOc2ccccc2)(C(=O)OCC)CC1`, -58.5%.
To `O=C(/C=C\c1ccc(-c2cccc([N+](=O)[O-])c2)o1)N1CCOCC1` belongs -10.2%; to `COc1ccc2nc(NC(=O)C34CC5CC(CC(NC(C)=O)(C5)C3)C4)sc2c1`, -11.1%.
To `CCCCn1c(N)c(S(=O)(=O)c2ccc(C)cc2)c2nc3ccccc3nc21` belongs -0.298%; to `CCN1CCN(C(c2ccccc2)c2sc3nc(C)nn3c2O)CC1` (stereo not shown), -9.32%; to `Cc1ccccc1-c1cc(C(=O)NCc2ccc3c(c2)OCO3)n(CC2CC(c3cccnc3)=NO2)n1` (stereo not shown), -20.8%.
As for `CC(C)N1CCc2c(sc(NC(=O)Cc3ccccc3)c2C(N)=O)C1.Cl`, the “hERG current change (%, negative = inhibition) at 10uM” value turned out to be -11.5%.
Under `CCOc1cccc(CN2CCCC(N3CCc4ccccc4C3)C2)c1O` (stereo not shown) stands -52.9%; under `COc1cccc2c1[C@@H]1CN(CCCCn3c(=O)[nH]c4c(sc5ncc(-c6ccccc6)nc54)c3=O)C[C@@H]1CO2.Cl`, -67.6%.
As to `CCCN1C2CCCC1CC(NC(=O)c1ccccc1OCC)C2` (stereo not shown), the “hERG current change (%, negative = inhibition) at 10uM” value is recorded as -47.2%.
Under `N#Cc1ccccc1CSCCNC(=O)Cc1c(F)cccc1Cl` stands 15.8%; under `COc1cc(/C=N/Nc2ccc(F)cc2F)cc(OC)c1O`, -2.17%.
